Source: the supplement of paper PMC8047044
Values joined by “and” are separate entries in the source; they are usually repeats but may differ in a detail not shown here. Identical values can stand only once. Counter-ions that a name gives are not always drawn.

Tests used:
Neuro-2a [1] = assay: neurite formation score, plate-normalized to DMSO control mean 5.04 (score (0-8 scale)); higher = more or longer neurites; conditions: 1 µM
Protocol: (§1)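 Neuro-2a mouse neuroblastoma cells in PLL-coated 96-well plates were pre-treated for 1 h in DMEM(+) with each kinase inhibitor at 1 µM, then switched to serum-free DMEM(-) with inhibitor to induce neurite outgrowth and fixed about 2-3 h later. Three blinded observers scored neurite formation from 0 (no neurites) to 8 (long neurites on almost all cells).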

Neuro-2a [2] = assay: as above; conditions: 0.1 µM
Protocol: as §1, with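 “at 0.1” for “at 1”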

Structure (SMILES)	neurite formation score (Neuro-2a [1])	neurite formation score (Neuro-2a [2])
CN1CCN(CCOc2cc(OC3CCOCC3)c3c(Nc4c(Cl)ccc5c4OCO5)ncnc3c2)CC1 [Saracatinib (AZD0530)]	4.91	3.38
CNC(=O)c1ccc(-c2cnc3ncc(Cc4ccc5ncccc5c4)n3n2)cc1F	5.14	–
COc1cc2nccc(Oc3ccc(NC(=O)Nc4cc(C)on4)c(Cl)c3)c2cc1OC [Tivozanib (AV-951)]	4.24	4.71
CC(C)(C)NS(=O)(=O)c1cncc(-c2cc(F)c3nc(N)nn3c2)c1	4.36	4.92
COc1ccc(-c2cc3c(C)nc(N)nc3n([C@H]3CC[C@H](OCCO)CC3)c2=O)cn1	3.96	4.92
O=c1oc2c(O)c(O)cc3c(=O)oc4c(O)c(O)cc1c4c23 [Ellagic acid]	4.47	4.42
CNC(=O)c1ccccc1Nc1nc(Nc2ccc(N3CCOCC3)cc2OC)ncc1Cl	4.29	4.58
Cc1cn(-c2cc(NC(=O)c3ccc(C)c(Nc4nccc(-c5cccnc5)n4)c3)cc(C(F)(F)F)c2)cn1 [Nilotinib monohydrochloride monohydrate]	4.47	3.09
CN([C@@H](Cc1ccc(OS(=O)(=O)c2cccc3cnccc23)cc1)C(=O)N1CCN(c2ccccc2)CC1)S(=O)(=O)c1cccc2cnccc12	2.9	4.54
C[C@@H]1CCN(C(=O)CC#N)C[C@@H]1N(C)c1ncnc2[nH]ccc12	4.02 and 4.69	–
Cc1nc(N)sc1-c1ccnc(Nc2ccc(N3CCOCC3)cc2)n1	4.69	4.58
NC(=O)c1ccc(-c2nc(-c3ccc4c(c3)OCCO4)c(-c3ccccn3)[nH]2)cc1	4.36	4.92
Cc1cc2c(F)c(Oc3ncnn4cc(OC[C@@H](C)OC(=O)[C@H](C)N)c(C)c34)ccc2[nH]1	3.57	4.04
COc1ccc(-c2nc(N3CCOCC3)c3sc(CN(C)c4ncc(C(=O)NO)cn4)cc3n2)cn1	4.36	–
O=C1NC(=O)/C(=C\c2ccc3nccnc3c2)S1	4.14	–
N#CC1(c2ccc(NC(=O)c3cccnc3NCc3ccncc3)cc2)CCCC1 [Apatinib]	4.54	4.08
Nc1cccc(-c2cc3c(Oc4cccc(O)c4)ncnc3[nH]2)c1	1.88	–
Cc1cccc(CC(=O)N2CCc3c2ccc(-c2cn(C)c4ncnc(N)c24)c3F)n1	4.21	4.42
N#Cc1ccc2[nH]c(O)c(-c3ccc(CN4CCOCC4)cn3)c2c1	4.54	4.08
N#C/C(=C(/N)Sc1ccc(N)cc1)c1ccccc1C(F)(F)F	3.91	4.71
CCS(=O)(=O)N1CCN(c2ccc(Nc3ncc(C(N)=O)c(NC4CC4)n3)cc2)CC1	4.54	–
CC(C)(CCCCCC(O)CCCCCC(C)(C)C(=O)O)C(=O)O	0.138	0.0903
N#CCNC(=O)c1ccc(-c2ccnc(Nc3ccc(N4CCOCC4)cc3)n2)cc1 [CYT387 sulfate salt]	4.69	–
C[C@@]1(C(=O)Nc2ccc(F)nc2)CCCN1c1nc(Nc2cc(C3CC3)n[nH]2)c2cccn2n1	4.57	4.38
CC(C)CC(=O)Nc1n[nH]c2c1CN(C(=O)C1CCN(C)CC1)C2(C)C	4.57	–
Fc1cc(-c2cccc3ncc(-c4cnn(C5CCNCC5)c4)nc23)cc(F)c1CN1CCOCC1	4.47	4.09

Structure (SMILES)	neurite formation score (Neuro-2a [1])	neurite formation score (Neuro-2a [2])
Cc1ccc(-c2csc3ncnc(SCCC(=O)O)c23)cc1	4.02	4.58
CNCc1ccc(-c2cc(-c3nc(-c4ccc(S(=O)(=O)C(C)C)cc4)cnc3N)on2)cc1	1.29	3.25
Cc1ccc(NC(=O)c2cccc(C(C)(C)C#N)c2)cc1Nc1ccc2ncn(C)c(=O)c2c1	5.24	4.88
O=C(NCCCNc1nc(Nc2cccc(NC(=O)N3CCCC3)c2)ncc1I)c1cccs1	5.24	4.54
Cc1ccc(C(=O)Nc2ccc(CN3CCN(C)CC3)c(C(F)(F)F)c2)cc1C#Cc1cnc2[nH]ncc2c1	0.626	2.58
Cc1cc(CS(=O)(=O)c2ccccc2)cc(OCc2ccc(CN3CCC[C@@H]3CO)cc2)c1	4.69	5.58
Cc1ncc(CCCN(C)C)cc1Nc1ncc2c(n1)-c1ccc(C(F)(F)F)cc1NC(=S)C2	5.29	4.92
CC1(C)CNc2cc(NC(=O)c3cccnc3NCc3ccncc3)ccc21 [Motesanib Diphosphate (AMG-706)]	4.36	4.92
O=[N+]([O-])c1ccc(-c2nc(-c3ccc(F)cc3)c(-c3ccncc3)[nH]2)cc1	3.96	4.25
Cc1[nH]c(/C=C2\C(=O)Nc3ccc(S(=O)(=O)Cc4c(Cl)cccc4Cl)cc32)c(C)c1C(=O)N1CCC[C@@H]1CN1CCCC1	3.91	5.04
Nc1nc(N)c2nc(-c3cccc(O)c3)c(-c3cccc(O)c3)nc2n1	4.24	3.38
Cc1cc(Nc2cc(N3CCN(C)CC3)nc(Sc3ccc(NC(=O)C4CC4)cc3)n2)n[nH]1 [VX-680 (MK-0457,Tozasertib)]	5.02	3.58
O=C(Cc1ccc(-c2ccc(OCCN3CCOCC3)cc2)cn1)NCc1ccccc1	-0.529	-0.243
O=C1NCCCc2c1oc1ccc(O)cc21	5.29	4.58
CCN(CC)CCCC(C)Nc1nc(C)cc(Nc2ccc3nc(C)cc(N)c3c2)n1 (centres undefined)	4.91	5.38
C[C@H](Nc1ncnc2nc[nH]c12)c1cc2cccc(Cl)c2c(=O)n1-c1ccccc1	2.91	5.04
CN1CCN(c2ccc3nc(-c4c(N)c5c(F)cccc5[nH]c4=O)[nH]c3c2)CC1 [Dovitinib (TKI-258, CHIR-258)]	4.88	4.08
COc1cc2ncnc(Nc3ccc(F)c(Cl)c3)c2cc1NC(=O)/C=C/CN1CCCCC1	4.9	4.88
Cc1[nH]nc2ccc(-c3cncc(OC[C@@H](N)Cc4ccccc4)c3)cc12	4.63	4.25
Cc1ccc(S(=O)(=O)/C=C/C#N)cc1	5.14	2.42
O=S(=O)(NCCNC/C=C/c1ccc(Br)cc1)c1cccc2cnccc12	4.54	4.75
Cc1nc2c(-c3cnc(N)nc3)nc(N3CCOCC3)nc2n1C(C)C	4.02	4.25
C=CC(=O)N1CCC(Oc2cc3c(Nc4ccc(Cl)c(Cl)c4F)ncnc3cc2OC)CC1 [Poziotinib]	4.14	3.76
CNC(=O)c1c(F)cccc1Nc1nc(Nc2cc3c(cc2OC)CCN3C(=O)CN(C)C)nc2[nH]ccc12	4.96	4.58
CCCCCCCCCCCCCCCCCC(=O)OC[C@H](CO)OC(=O)CCCCCCCCCCCCCCCCC [1,2-Distearoyl-sn-glycerol]	4.54	5.42
CC(C)(C)c1ccc(S(=O)(=O)/C=C/C#N)cc1	4.21	4.75

Structure (SMILES)	neurite formation score (Neuro-2a [1])	neurite formation score (Neuro-2a [2])
COc1ccc(CNc2nc(N(CCO)CCO)nc3c2ncn3C(C)C)cc1	5.57	4.04
COc1cc(Nc2ncc(F)c(Nc3ccc4c(n3)N(COP(=O)(O)O)C(=O)C(C)(C)O4)n2)cc(OC)c1OC [Fostamatinib (R788)]	4.8	3.76
COc1cc(Nc2ncc(F)c(Nc3ccc4c(n3)NC(=O)C(C)(C)O4)n2)cc(OC)c1OC [R406 (free base)]	3.9	5.21
Cc1nc(NC(=O)N2CCC[C@H]2C(N)=O)sc1-c1ccnc(C(C)(C)C(F)(F)F)c1	5.24	5.21
CC[C@H](CO)Nc1nc(NCc2ccccc2)c2ncn(C(C)C)c2n1 [Roscovitine (Seliciclib,CYC202)]	4.57	4.38
Cc1nc(NC(=O)N2CCC[C@H]2C(N)=O)sc1-c1csc(C(C)(C)C)n1	4.57	5.21
O=c1sn(-c2cccc3ccccc23)c(=O)n1Cc1ccccc1 [Tideglusib]	4.21	5.08
S=C(NCc1ccc2c(c1)OCO2)N1CCN(c2ncnc3c2oc2ccccc23)CC1 [Amuvatinib (MP-470, HPK 56)]	4.69	4.92
COc1cc(N2CCC(N3CCN(C)CC3)CC2)ccc1Nc1ncc(Cl)c(Nc2ccccc2S(=O)(=O)C(C)C)n1	2.24	5.54
Oc1ccc(Nc2nc(-c3ccc(Cl)cc3)cs2)cc1	4.21	2.42
CN1CC[C@H](c2c(O)cc(O)c3c(=O)cc(-c4ccccc4Cl)oc23)[C@H](O)C1 [Flavopiridol hydrochloride]	4.47	3.76
O=C(Nc1cccnc1)c1cc(-c2ccnc(F)c2)ccc1OCc1ccccc1	3.88	5.08
Cc1cc(Nc2nc(N[C@@H](C)c3ncc(F)cn3)ncc2Cl)[nH]n1	3.8	3.09
Cc1ncc(-c2ccnc(Nc3ccc(S(C)(=O)=O)cc3)n2)n1C(C)C	4.24	3.54
COc1cc2ncnc(Nc3ccc(O)cc3)c2cc1OC	5.02	4.25
Nc1nc(Nc2ccc(S(N)(=O)=O)cc2)nn1C(=O)c1c(F)cccc1F	5.02	5.58
COc1cc(C(=O)N2CCC(N3CCN(C)CC3)CC2)ccc1Nc1ncc2c(n1)N(C)c1ccccc1C(=O)N2C	4.36	4.92
Nc1ncnc2c1c(-c1cccc(OCc3ccccc3)c1)cn2C1CC(CN2CCC2)C1 (centres undefined)	3.24	4.71
CSc1cccc(Nc2ncc3cc(-c4c(Cl)cccc4Cl)c(=O)n(C)c3n2)c1	0.626	3.92
COc1ccc(S(=O)(=O)N(C(C)=O)c2ccccc2/C=C/c2cc[n+]([O-])cc2)cc1	0.569	3.54
NC1(Cc2ccc(Cl)cc2)CCN(c2ncnc3[nH]ccc23)CC1	5.63	4.92
Cc1ccc(F)c(NC(=O)Nc2ccc(-c3cccc4[nH]nc(N)c34)cc2)c1 [Linifanib (ABT-869)]	3.14	3.76
Cc1cnc(NC(=O)Nc2cc(Br)c(C)cc2OC[C@@H]2CNCCO2)cn1	4.96	4.58
Clc1ccc(C2(c3ccc(-c4cn[nH]c4)cc3)CCNCC2)cc1	5.24	4.54
